This is a sample that favours compounds with a hit; in the whole collection about 1.6% have one here.
IMPase inh – membrane-permeable compound that blocks inositol monophosphatase; P97697; CHO-M1 cells, IP1 accumulation, HTRF TR-FRET ratio; inhibition (IP1 accumulation), % at 46.1 µM; 120,000 tested, under 10 active; AID 901; active means well fitted curve in the direction sought with a large enough effect in the signal ratio, not every such curve was filed as active; inconclusive means small, poorly fitted or top-dose-only effect, or a change in a side signal; inactive means no such curve, though single readings can be large or run the other way; the % refers to the signal ratio;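 further: cells stimulated with carbachol in lithium chloride buffer; higher means more IMPase inhibition seen as more IP1 and lower FRET ratio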
Target sequence (P97697 whole entry, looked up): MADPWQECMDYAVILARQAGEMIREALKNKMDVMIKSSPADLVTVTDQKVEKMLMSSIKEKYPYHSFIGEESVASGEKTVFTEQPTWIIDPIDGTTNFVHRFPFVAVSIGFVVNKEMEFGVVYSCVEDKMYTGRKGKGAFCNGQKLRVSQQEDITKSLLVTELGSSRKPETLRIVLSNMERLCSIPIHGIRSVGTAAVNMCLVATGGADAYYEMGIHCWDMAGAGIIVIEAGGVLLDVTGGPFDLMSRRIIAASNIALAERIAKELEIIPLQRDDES
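Carbachol-driven Gq signalling in CHO-M1 cells (2000/well) generates IP1. Compounds that block IMPase raise IP1 and so reduce the FRET signal from Eu-anti-IP1 and d2-IP1 after a 10 min room-temperature lysis.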
IMPase Li inh – cell-permeable IMPase inhibitors with lithium potentiation. CHO-M1 cells, IP1 TR-FRET (IP-One), carbachol + lithium. Potency, µM (titrated, usually from 59.4 µM), most hits filed as inhibitors. 210,000 compounds, 0.35% hits;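 further: IP1 builds up when IMPase is blocked and the TR-FRET signal falls; nearly all actives have a fitted effect of over 50% in size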
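Readout is a homogeneous TR-FRET IP1 immunoassay (Ex 320, Em 665 and 620), where raised cytosolic IP1 lowers signal. Cells were CHO-M1 treated 30 min at 37C with test compounds plus a little lithium; AC50 values came from Hill-equation fitting.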
HTT ATP protect – protects HTT-Q103 PC12 cells, measured by ATP; PC12 HTT-Q103 induced, cytoprotection, ATP luminescence, 40 h; AID 1471; Potency, µM (top dose mostly 56.4 µM), hits mostly activators; 230,000 compounds, 0.14% hits; further: nearly all actives have a fitted effect of over 45% in size
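Cells were plated at 1500 per well in phenol red-free DMEM with 5% equine and 5% calf serum. Tebufenozide (100 nM final) and compounds were added, then ATPlite reagent, and luminescence was read.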
NPSR antag – antagonists of human neuropeptide S receptor cAMP signaling; CHO-NPSR cells, cAMP TR-FRET, antagonist mode; Potency, µM (top dose mostly 38.3 µM), actives largely listed as inhibitors; 220,000 compounds, 1% hits; further: nearly all actives have a fitted effect of over 50% in size
Target sequence (Q6W5P4 whole entry, looked up): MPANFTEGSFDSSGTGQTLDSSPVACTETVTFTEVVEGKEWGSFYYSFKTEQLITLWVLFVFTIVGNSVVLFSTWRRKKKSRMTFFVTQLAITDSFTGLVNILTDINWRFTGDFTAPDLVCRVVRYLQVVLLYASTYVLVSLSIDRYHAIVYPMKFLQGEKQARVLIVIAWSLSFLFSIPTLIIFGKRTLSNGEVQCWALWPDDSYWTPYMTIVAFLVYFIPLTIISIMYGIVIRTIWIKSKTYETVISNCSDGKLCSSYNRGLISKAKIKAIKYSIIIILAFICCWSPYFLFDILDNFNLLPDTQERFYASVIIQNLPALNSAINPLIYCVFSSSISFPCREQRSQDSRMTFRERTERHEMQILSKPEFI
Lamin A splicing – modulators of lamin A splicing. HeLa LMNA splicing GFP/RFP minigene ratio, 48 h. Potency, µM (highest dose often 46.1 µM), most hits filed as inhibitors. 200,000 compounds, 0.01% hits; active means well fitted inhibition curve with a large enough effect in the signal ratio, with a control signal flat, not every such curve was filed as active; inconclusive means small, poorly fitted or top-dose-only effect, or effect the other way, or a change in a side signal; the % refers to the signal ratio
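S3 HeLa cells stably expressing lamin A-EGFP splicing minigene plus DsRed2, 600 cells/well, 48 h compound exposure at 37C. Laser-scanning cytometry; analysed as GFP (500-530 nm)/RFP (575-640 nm) total intensity ratio; 0.5% DMSO vehicle.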
HTT aggregate – inhibitors of mutant huntingtin aggregate formation in PC12 cells | PC12 HttQ103-GFP aggregates, Acumen cytometry, 40 h | Potency, µM (series often up to 46.1 µM), most hits filed as inhibitors | 220,000 compounds, 1.1% hits | AID 1688; further: nearly all actives have a fitted effect of over 60% in size
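Inducible Q103 Huntingtin exon 1–GFP PC12 line, 1500 cells/well in phenol red free DMEM with 5% equine and 5% calf serum. Tebufenozide 100 nM induced expression; compounds titrated; aggregates quantified by cytometry.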
A number is an active result; - = inactive; ? = inconclusive; . = no result given; [ ] = another dose, or the depositor's remark. Unless noted, the call rests on the fitted dose curve; in most records, active means well fitted curve in the direction sought with a large enough effect; inconclusive means small, poorly fitted or top-dose-only effect, or another doubt; inactive means no such curve, though single readings can be large; an effect the other way counts as inactive or inconclusive.

SMILES	IMPase inh	IMPase Li inh	HTT ATP protect	NPSR antag	Lamin A splicing	HTT aggregate
Cc1cc(C)nc(NS(=O)(=O)c2ccc(NC(=O)CSc3nc(-c4ccccc4)c(C#N)c(=O)[nH]3)cc2)n1	.	11µM	-	4µM	-[9.22 µM]	-
Nc1ncnc2c1ncn2[C@H]1O[C@@H](C(=O)O)[C@@H](O)[C@H]1O	.	-	-[10 µM]	.	.	.
CCOc1ccc(-c2nc(CSCC(=O)N3CCN(c4ccc(F)cc4)CC3)c(C)o2)cc1	.	.	.	.	-	.
CCN1CCN(CCNC(=O)C2CCCN(Cc3nc(-c4cccc(Cl)c4)oc3C)C2)CC1 (stereo not given)	-	-	-	-	-	?
CCCCC(CC)COCC1CO1 (stereo not given)	.	-	-	.	.	.
CCOC(=O)C1=C(C)NC(=O)N[C@@H]1c1coc2cc(C)cc(C)c2c1=O	.	-	-[10 µM]	.	.	.
CC(C)(C)NC[C@H](O)CSc1nc(-c2ccc(C(N)=O)s2)cs1	.	.	-	.	.	-
O=C(NC1CC1)c1cc2c(s1)-c1ccccc1OC2	-	-	-	-	-	6.31µM
Cc1cccc2cc3c(nc12)SC(=NCC1CCCO1)N(Cc1ccco1)C3 (stereo not given)	-	.	-[10 µM]	10µM	-	-
CCCNCc1cc(Br)ccc1OCC(=O)NCCc1ccccc1	.	-	.	-	?	-
Clc1ccc(-c2ccc(-c3nn4c(-c5ccco5)nnc4s3)o2)cc1	.	.	-[0.074 µM]	.	.	.
Cc1ccc(C(=O)NNC(=O)C2CCN(S(=O)(=O)c3ccc(Cl)cc3)CC2)cc1	.	-	-[10 µM]	-	-	-
O=CN1CCc2c([nH]c3ccccc23)C1c1cccc2cccnc12 (stereo not given)	.	-	-	.	.	.
Cc1cccc(NC(=O)Nc2ccc(Oc3c(F)c(F)c(F)c(F)c3F)cc2)c1	-	-	-	-	?	-
COc1ccccc1C1=NNC(=Nc2cccc(S(=O)(=O)N(C)C)c2)SC1	.	-	?	-	.	11µM
Fc1ccc(Nc2ncnc3sc4c(c23)CCC4)cc1F	-	-	-[10 µM]	-	-	10µM
C=CCn1c(-c2ccc(N)cc2)nc2ccccc21	-	-	-	-	-	-
O=c1[nH]n2c(=O)c3c([nH]c2c1N=Nc1cccc(C(F)(F)F)c1)CCCC3	-[1.84 µM]	-	-[10 µM]	13µM	?	?
COc1ccc(N2C(=O)CC3(CCCC3)CC2=O)cc1	.	-	3.2µM	-	-	-
Cc1ccc(-c2csc(=Nc3cccnc3)n2CCCn2ccnc2)cc1C	.	-	-[10 µM]	-	?	3.55µM
O=C(O)CCCC/C=C\C[C@@H](O)/C=C/C=C/C=C\[C@@H](O)CCCC(=O)O	.	-	-	.	.	.
O=C(NC1CCCC1)c1cc2nc(-c3ccccc3)cc(-c3ccccc3)n2n1	.	.	-[10 µM]	-	.	3.55µM
CCOC(=O)/C(C#N)=C\C=C1C=CN(C)C=C1	?	-	-	12.6µM	-	-
O=C(CSc1nc2c(c(C(F)(F)F)n1)CCc1ccccc1-2)NCc1ccccc1	-	10µM	-[10 µM]	?	-	-
CCn1c(=O)cc(SCC(=O)NCC2CCCO2)c2ccccc21 (stereo not given)	-	-	-[10 µM]	-	-	-
SMILES	IMPase inh	IMPase Li inh	HTT ATP protect	NPSR antag	Lamin A splicing	HTT aggregate
Cc1cccnc1CN1CCN(C(=O)c2cc(COc3ccc4ncccc4c3)on2)CC1	.	.	-	-	.	6.3µM
CC(NC(=O)CSc1nnc(-c2cccc(S(=O)(=O)N3CCCCC3)c2)o1)C12CC3CC(CC(C3)C1)C2 (stereo not given)	-	-	-	10µM	-	?
COc1ccc2c3c(ccc2c1)N[C@H](C(=O)O)CC3	.	-	-[10 µM]	.	.	.
CC[C@H](C)NC(=O)c1ccc(Cn2c(=S)[nH]c3c([nH]c4ccc(OC)cc43)c2=O)cc1	-	-	-[10 µM]	-	-	-
Cc1ccc(S(=O)(=O)NCCNC(=O)c2cc(OCC(F)(F)F)ccc2OCC(F)(F)F)cc1	-	11.2µM	-	-	-	-
CCCCN(CCCC)C(=S)N/N=C/c1c(C)[nH]n(-c2ccccc2)c1=O	-	-	-	-	?	11µM
Cc1cc(Cc2cc(C)cc(C(C)(C)C)c2O)c(O)c(Cc2cc(C)cc(C(C)(C)C)c2O)c1	.	-	-[10 µM]	.	.	.
CCOc1ccc(/C(O)=C2\C(=O)C(=O)N(c3cc(C)on3)C2c2ccccc2OC)cc1 (stereo not given)	?	5.01µM	-[10 µM]	-	-	-
C=CCOc1ccccc1/C=N/NC(=O)c1ccc(Cl)cc1Cl	.	-	-[10 µM]	-	-	-
O=C(Cn1ncc(Cl)c(Cl)c1=O)N1CCN(S(=O)(=O)c2ccc3ccccc3c2)CC1	-	.	-[10 µM]	12.6µM	?	-[9.22 µM]
Cc1ccc(-c2ccc(/C=C3\SC(N4CCOCC4)=NC3=O)o2)cc1	.	-	2.82µM	-	?	-
FC(F)(F)c1nc(N2CCCC2)ncc1-c1nnnn1-c1ccc(Cl)cc1	-	-	3.5µM	?	?	?
C=CCc1cccc(/C=N/NC(=O)CNc2ccccc2)c1O	-	-	-	-	?	11µM
COc1ccc(C(=O)c2c(C(F)(F)F)oc3c2C(=O)c2ccccc2C3=O)cc1	-	-	-	-	?	3.16µM
CC(C)(C)c1c2c(c(C(C)(C)C)c3c1OCN(Cc1ccccc1)C3)OCN(Cc1ccccc1)C2	.	-	-[10 µM]	.	.	.
CN1/C(=C\C=O)C(C)(C)c2ccccc21	.	-	-	-	?	?
CN(Cc1c(F)cccc1Cl)c1ccc(S(=O)(=O)N2CCOCC2)cn1	-	-	-	?	?	3.55µM
C=CCn1c(CNc2ccccc2)nnc1SCC(=O)N/N=C/c1ccccc1O	-	-	-	-	?	18µM
CCc1cc2ccc(OC)cc2nc1SCC(=O)Nc1cc(C)on1	-	?	-	10µM	-	-
O=C(Nc1ccc(S(=O)(=O)N2CCCCC2)cc1)c1ccccc1Cl	-	-	-	-	-	-
CS(=O)(=O)N1CCC2(CCN(C(=O)Nc3cccc(F)c3)CC2)CC1	.	-	-	.	.	.
CCCCCOC(=O)c1ccc(OC(=O)c2sc3ncn(Cc4cccc(F)c4)c(=O)c3c2C)cc1	.	.	.	.	-	.
Cc1ccc(Cn2ccc(NC(=O)c3cc(-c4ccccc4)on3)n2)cc1	-	-	-	-	-	-
CCCn1c(/C=N/Nc2nc3ccccc3[nH]2)nc2ccccc21	.	-	-[10 µM]	?	?	16µM
CCN1/C(=C/c2ccc3cc(C)ccc3[n+]2CC)Sc2ccccc21	.	-	-[10 µM]	10µM	?	0.355µM
SMILES	IMPase inh	IMPase Li inh	HTT ATP protect	NPSR antag	Lamin A splicing	HTT aggregate
NS(=O)(=O)c1cc2c(cc1Cl)=NC(CCC(=O)O)=NS=2(=O)O	.	-	-[10 µM]	.	.	.
CCCCCCOc1ccc(C(=N)N(CCCC)CCCC)c2ccccc12	.	.	-	.	.	?
CCc1ccc(NC(=O)CSc2nc3ccccc3c(=O)n2CCNC(C)=O)cc1	.	.	.	.	-	.
Cc1cc(C)n(-c2nc(Nc3ccccc3)nc(-n3nc(C)cc3C)n2)n1	-	?	-	-	-	-
CC1CCN(c2nc(-c3ccccc3)c(C#N)c(=O)[nH]2)CC1	-	-	-	12.6µM	-	-
CC(=O)OCC1OC(n2cnc3c(Cl)nc(Cl)nc32)C(OC(C)=O)C1OC(C)=O (stereo not given)	.	-	.	.	?	.
